Bioassay records (PubChem)
Only some compounds are listed: those with a hit (about 7% of all), similar ones and a draw of the others.
USP28 block: human USP28 deubiquitinase inhibition; AID 1645857; inhibition, % at 25 µM; actives 3% (n = 47,000); Q96RU2; purified USP28, Ub-rhodamine cleavage fluorescence, 30 min
USP30 inh: human USP30 deubiquitinase inhibition; Q70CQ3; purified USP30, Ub-rhodamine cleavage fluorescence; inhibition, % at 25 µM; actives 5.3% (n = 47,000)
Target sequence (Q70CQ3 whole entry, looked up): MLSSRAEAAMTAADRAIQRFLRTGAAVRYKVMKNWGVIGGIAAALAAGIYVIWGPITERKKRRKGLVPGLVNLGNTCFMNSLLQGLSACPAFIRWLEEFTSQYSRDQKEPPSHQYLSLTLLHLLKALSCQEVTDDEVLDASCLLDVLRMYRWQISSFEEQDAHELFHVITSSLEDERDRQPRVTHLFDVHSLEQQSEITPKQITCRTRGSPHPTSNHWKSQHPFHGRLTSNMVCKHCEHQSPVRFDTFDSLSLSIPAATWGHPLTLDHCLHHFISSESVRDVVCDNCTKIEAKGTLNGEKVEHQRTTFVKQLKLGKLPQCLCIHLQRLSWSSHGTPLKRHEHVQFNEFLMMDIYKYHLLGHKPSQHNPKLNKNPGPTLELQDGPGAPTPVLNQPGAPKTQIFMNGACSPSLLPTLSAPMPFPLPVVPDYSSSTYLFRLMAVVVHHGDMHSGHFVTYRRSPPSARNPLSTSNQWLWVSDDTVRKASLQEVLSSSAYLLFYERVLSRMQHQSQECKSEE
Starred values were filed as active, the others as inactive. No stated cut-off is given here; in the data, active means inhibition above about 30%; inactive means the rest.

SMILES | USP28 block | USP30 inh
COc1ccc(C2CC(=O)c3cnc(NCC4CCCO4)nc3C2)cc1OC (stereo not given) | 14 | 30*
COC[C@H]1CCCN1C(=O)C[C@@H]1CCN2C[C@@H]1CCCOc1ccc(N3CCOCC3)cc1CNCC2=O | -9 | -16
O=C(CCC1=NS(=O)(=O)c2ccccc2N1)N1CCN(Cc2ccccc2)CC1 | 13 | 25
COc1ccc(CCC(=O)Nc2ncc(C)s2)cc1OC | 54* | 0
O=C(CCc1nnc2n(Cc3ccccc3Cl)c(=O)c3ccccc3n12)N1CCN(c2ccccn2)CC1 | 6 | 22
O=C(c1ccc2c(c1)OCO2)[C@@H]1[C@H](C(=O)OC(c2ccccc2)c2ccccc2)N2c3ccccc3C=CC2[C@@]12C(=O)Nc1ccccc12 (stereo not given in full) | -123 | -488
Cc1cccc(C(=O)Nc2ccc3c(c2)nc(CSc2nccc(C)n2)n3C)c1 | 93* | 26
COc1cc(/C=C2\Oc3cc(OCC=C(C)C)ccc3C2=O)cc(OC)c1OC | -26 | -168
COc1ccc(CNC(=O)CN(c2ccccc2)S(=O)(=O)c2ccc(F)cc2)cc1OC | -3 | -10
COC(=O)c1cccc2nc3c(C(C)O)cccc3nc12 (stereo not given) | -41 | -26
COc1ccc(S(=O)(=O)Nc2ccc3nn(C)cc3c2)cc1 | -13 | -63
Cc1noc2nc(C)n(CC(=O)NCCc3ccc(Cl)cc3)c(=O)c12 | 10 | 12
Cc1cccc(OCc2nnc(SCC(=O)Nc3cccc(F)c3C)o2)c1 | 44* | 25
Cc1ccc2c(c1)c(N1CCCC1=O)c(C(=O)NCc1cccnc1)n2C | -4 | -2
CCOC(=O)N1CCN(S(=O)(=O)c2ccc(F)c(C(=O)Nc3ccccc3Cl)c2)CC1 | 5 | 36*
COc1cccc(Cn2c(N3CCOCC3)nc3c2c(=O)n(C)c(=O)n3C)c1 | 3 | 22
CN(Cc1ccccn1)C(=O)c1nn(C)c2c1CCN(CC1CCC1)C2 | -7 | -22
CN(C)CCCN(C(=O)c1ccco1)c1nc2ccc(F)cc2s1 | 8 | 4
COc1ccccc1NC(=O)C1=C(C)Nc2nc(-c3ccc(N(C)C)cc3)nn2C1c1ccncc1 (stereo not given) | 3 | 30*
Cc1ccc(S(=O)(=O)N2CCC(C(=O)Nc3nnc(C)o3)CC2)cc1 | 0 | 1
CC(=O)c1ccc(OCc2csc(-c3ccc(F)cc3)n2)cc1 | 30* | 37*
COC(=O)CCC(c1ncc(C(F)(F)F)cc1Cl)S(=O)(=O)c1ccccc1 (stereo not given) | 23 | 58*
O=C(NCc1ccc(Cl)c(Cl)c1)c1cc(S(=O)(=O)N2CCC3(CC2)OCCO3)ccc1F | 36* | 22
O=C(Cn1cnc2c(oc3ccccc32)c1=O)NCc1ccccc1Cl | 1 | 0
COc1cccc(-c2ocnc2C(=O)Nc2cc(C)ccc2C)c1 | -17 | 0
SMILES | USP28 block | USP30 inh
O=C(CCc1nnc2n(Cc3ccccc3Cl)c(=O)c3ccccc3n12)NCc1ccccn1 | 36* | 65*
COc1cccc(Nc2ncnc3oc(C)c(C)c23)c1 | 6 | -2
Cc1ccccc1NC(=O)CNc1nc(Nc2ccccc2)nc(Nc2ccccc2)n1 | -4 | -3
O=C(Nc1cc(C(F)(F)F)cc(C(F)(F)F)c1)c1cnc2sccn2c1=O | 1 | -15
CSc1ncccc1C(=O)OCc1ccc(Cl)c(Cl)c1 | 44* | 25
Cc1cc(C)n2nc(Cc3ccccc3)nc2n1 | 2 | -15
COc1ccc(OC)c2c(C)cc(N3CC(C)CC(C)C3)nc12 (stereo not given) | 54* | 43*
O=C(c1cn2cc(Cl)ccc2n1)N1CCC(Cc2ccccc2)CC1 | 20 | 30*
CN(C)[C@@H]1[C@@H](O)[C@H](Oc2ccccc2)C[C@H]1NC(=O)c1cccnc1 | -4 | -6
CCn1c(=O)c(C(=O)NCc2ccc(Cl)cc2)nc2cccnc21 | -24 | -13
N#Cc1ccc(C(=O)NCC(=O)N2CCCc3ccccc32)cc1 | 4 | -6
CCC(C(=O)Nc1ncc2c(n1)CC(c1ccc(OC)cc1)CC2=O)c1ccccc1 (stereo not given) | 5 | 13
Cn1c(SCC(=O)Nc2ccc(N3CCOCC3)cc2)nnc1-c1ccco1 | 14 | 9
O=C1Nc2cccnc2N2CCCC12 (stereo not given) | -9 | -16
Cc1cc(NC(=O)CSc2nnc(COc3ccc(Cl)cc3)o2)no1 | -3 | -15
Cc1nc(N2CCCC2)ncc1-c1cc(=O)[nH]c(NCCc2ccccc2)n1 | 5 | 64*
Cc1nccnc1CCC1COCCN1C(=O)c1n[nH]c2ccccc12 (stereo not given) | -25 | -68
COc1ccc(OC)c(CN2CCC(C(=O)N3CCN(c4ccccc4)CC3)CC2)c1 | 3 | -1
CC1(C)CCCC2=C1CC(C)(C)C(N(C(=O)/C=C/C(=O)O)c1ccccc1)C2 (stereo not given) | 49* | 75*
CC(OC(=O)c1cc(S(=O)(=O)Nc2ccccc2F)ccc1Cl)C(=O)Nc1ccc([N+](=O)[O-])cc1C(F)(F)F (stereo not given) | 15 | -8
COc1ccccc1CNC(=O)c1csc(C(=O)N2CCCC2)n1 | 9 | -13
CCN1CCN(c2nc3c(s2)CN(C(=O)c2ccnn2C)CC3)CC1 | 11 | 7
COc1ccc(S(=O)(=O)N2CCCC(c3nnc4ccccn34)C2)cc1F (stereo not given) | -14 | -52
CCC(=O)Nc1nc2cc(NS(=O)(=O)c3ccc(C)cc3)ccc2s1 | -5 | -25
CC1(c2nc(C3CC3)no2)CCCN(C(=O)c2ccc3nc[nH]c3c2)C1 (stereo not given) | 0 | -9
SMILES | USP28 block | USP30 inh
COc1cc(NC(=O)Cn2c(=O)[nH]c3ccccc3c2=O)cc(OC)c1 | 25 | 73*
CC1CN(C(=O)COc2ccc(Cl)cc2)C(C)CN1C(=O)COc1ccc(Cl)cc1 (stereo not given) | -9 | -165
COc1cc(C2CCN(C(=O)Nc3ccccc3)CC2)on1 | 6 | 19
C/C1=C\CC[C@]2(C)O[C@@H]3C[C@@H](C)[C@](C)(CC1)C1=C3[C@](O)(OC1)[C@H]2O | 0 | 17
COc1ccc(COC(=O)C2=C(C)NC(=O)CC2c2cccc([N+](=O)[O-])c2)cc1 (stereo not given) | 86* | 20
O=C(Cc1cccc2ccccc12)Nc1ccc2c(c1)NC(=O)CO2 | 50* | 30*
Cc1ccc(S(=O)(=O)c2cnc3ccc(F)cc3c2N2CCCC2)cc1 | 18 | 37*
CCCC[C@@H](C)/C=C(C)/C=C(\C)C(=O)NC1=C[C@](O)(/C=C/C=C/C=C/C(=O)NC2=C(O)CCC2=O)[C@@H]2O[C@@H]2C1=O | 73* | 2
COC(=O)c1ccc(NS(=O)(=O)c2c[nH]c3ccc([N+](=O)[O-])cc23)cc1 | 14 | 28
O=C(NCc1cccnc1)C1CCN(c2cc(N3CCOCC3)ncn2)CC1 | 13 | 43*
Clc1ccc2c(c1)NC1(CCN(Cc3cccnc3)CC1)N1CCN=C21 | 3 | 0
O=C(c1ccc(OCC2CCN(C(=O)c3ccccc3)CC2)cc1)N1CCOCC1 | -4 | 5
COc1cccc(OC(C)C(=O)NCc2ccc(-c3ncncc3-c3cc(C)no3)cc2)c1 (stereo not given) | 12 | 19
Cc1nnc(NC(=O)C2CCN(c3ccc(S(N)(=O)=O)cc3[N+](=O)[O-])CC2)o1 | 66* | 29
CC(=O)c1cccc(NC(=O)CC(c2ccco2)n2cccc2)c1 (stereo not given) | -7 | -39
CC(C)(C)c1ccc(Cn2nnc3c(=O)[nH]c(C4CCN(S(=O)(=O)c5ccc(S(=O)(=O)NC6CCCC6)cc5)CC4)nc32)cc1 | 0 | 26
CC(C)NC(=O)N1CC(=O)N2CC[C@@H](CC(=O)N3CCOCC3)[C@@H](CCCOc3ccccc3C1)C2 | 72* | 100*
